Source: PubChem BioAssay (NCATS)
“And” between values parts separate entries of the source, which are not always exact repeats. Equal entries are not always repeated. Inconclusive results are not listed. The source made the active and inactive calls. Calls come from the whole dose curve; as a rule, active = well fitted inhibition curve with a large enough effect; inconclusive = small, poorly fitted or top-dose-only effect; inactive = flat fitted curve, though single readings scatter.

Assays:
P93_24 = experiment: qHTS profiling for inhibitors of Plasmodium falciparum proliferation (AID 504749); conditions: P. falciparum in erythrocytes, SYBR Green DNA, 72 h; series mostly up to 28.7 µM
In short: (§1)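 Quantitative HTS: compounds pinned into medium, infected erythrocytes added (0.3% parasitemia, 2.5% hematocrit), 72 h culture at 37 C under 5% CO2. Saponin/Triton lysis with SYBR Green I, overnight RT, then fluorescence read.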

P94_40 = experiment: as above; conditions: P. falciparum in erythrocytes, SYBR Green DNA, 72 h; series mostly up to 28.7 µM
In short: as §1

PAD = experiment: as above; conditions: P. falciparum in erythrocytes, SYBR Green DNA, 72 h; series mostly up to 28.7 µM
In short: as §1

PC15 = experiment: as above; conditions: P. falciparum in erythrocytes, SYBR Green DNA, 72 h; series mostly up to 28.7 µM
In short: as §1

PC49 = experiment: as above; conditions: P. falciparum in erythrocytes, SYBR Green DNA, 72 h; series mostly up to 28.7 µM
In short: as §1

SC27B = experiment: as above; conditions: P. falciparum in erythrocytes, SYBR Green DNA, 72 h; series mostly up to 28.7 µM
In short: as §1

TAB109 = experiment: as above; conditions: P. falciparum in erythrocytes, SYBR Green DNA, 72 h; series mostly up to 28.7 µM
In short: as §1

TAB113 = experiment: as above; conditions: P. falciparum in erythrocytes, SYBR Green DNA, 72 h; series mostly up to 28.7 µM
In short: as §1

TAB165 = experiment: as above; conditions: P. falciparum in erythrocytes, SYBR Green DNA, 72 h; series mostly up to 28.7 µM
In short: as §1

W2 = experiment: as above; conditions: P. falciparum in erythrocytes, SYBR Green DNA, 72 h; series mostly up to 28.7 µM
In short: as §1

CRL-7250 = normal cell line; experiment: Cytotoxic Profiling of Annotated Libraries Using Quantitative High-Throughput Screening (AID 1296008); conditions: Five cell lines viability, CellTiter-Glo ATP luminescence, 48-72 h; max response: hits give low values; for max response: % is set by controls: 0 for no effect and ±100 for the full control effect
In short: (§2)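 Compounds were pin-transferred onto cells and incubated 48 or 72 hr at 37 degree Celsius, 95% humidity. CellTiter-Glo was added, plates sat 10 min at room temperature, then ATP-coupled luminescence was imaged as the viability read-out.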

HEK293 = experiment: as above; conditions: Five cell lines viability, CellTiter-Glo ATP luminescence, 48-72 h; max response: hits give low values
In short: as §2

HaCat [1] = experiment: as above; conditions: Five cell lines viability, CellTiter-Glo ATP luminescence, 48-72 h; max response: hits give low values
In short: as §2

NIH3T3 = experiment: as above; conditions: Five cell lines viability, CellTiter-Glo ATP luminescence, 48-72 h; max response: hits give low values
In short: as §2

HACAT [2] = experiment: qHTS assay to identify novel small-molecules to repurpose for Merkel cell carcinoma treatment (AID 1296009); conditions: MCC and control cell lines, CellTiter-Glo viability, 72 h; series mostly up to 44.8 µM
In short: (§3)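 Viability readout: ATP luminescence (CellTiter-Glo) after 72 hr drug exposure at 37 degree celsius. Dose-response format was 8 points for NPC and 11 points for MIPE; data normalized to in-plate controls.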

HEK293T = experiment: as above; conditions: MCC and control cell lines, CellTiter-Glo viability, 72 h; at 44.8 µM (top of the series) unless noted
In short: as §3

MCC-13 = experiment: as above; conditions: MCC and control cell lines, CellTiter-Glo viability, 72 h; series mostly up to 46 µM
In short: as §3

KB-3-1 = experiment: Cytotoxic Profiling of Annotated Libraries Using Quantitative High-Throughput Screening (AID 1296008); conditions: Five cell lines viability, CellTiter-Glo ATP luminescence, 48-72 h; max response: hits give low values; for max response: % is set by controls: 0 for no effect and ±100 for the full control effect
In short: as §2

PC26 = experiment: qHTS profiling for inhibitors of Plasmodium falciparum proliferation (AID 504749); conditions: P. falciparum in erythrocytes, SYBR Green DNA, 72 h; series mostly up to 28.7 µM
In short: as §1

MCC-26 = experiment: qHTS assay to identify novel small-molecules to repurpose for Merkel cell carcinoma treatment (AID 1296009); conditions: MCC and control cell lines, CellTiter-Glo viability, 72 h; series mostly up to 46 µM
In short: as §3
Note: nearly all actives have a fitted effect of over 60% in size.
Potency is the fitted concentration of half-maximal effect.

CN(C)C(=N)N=C(N)N
inactive: Potency (P93_24) | Potency (P94_40) | Potency (PAD) | Potency (PC15) | Potency (PC49) | Potency (SC27B) | Potency (TAB109) | Potency (TAB113) | Potency (TAB165) | Potency (W2) | outcome (CRL-7250) | max response (HEK293) 2.32% | outcome (HEK293) | outcome (HaCat [1]) | max response (NIH3T3) -1.85% and 1.26% | outcome (HACAT [2]) | outcome (HEK293T) | Potency (MCC-13)

O=c1c(-c2ccc(O)cc2)coc2cc(O)cc(O)c12
inactive: Potency (P93_24) | Potency (P94_40) | Potency (PAD) | Potency (PC15) | Potency (PC49) | Potency (SC27B) | Potency (TAB109) | Potency (TAB113) | Potency (TAB165) | max response (CRL-7250) 4.48% | max response (HEK293) -3.7% | max response (HaCat [1]) 0.82% | outcome (HaCat [1]) | max response (KB-3-1) 32.1% | outcome (KB-3-1) | max response (NIH3T3) -9.8% and -21.1% | outcome (HACAT [2]) | Potency (MCC-13)

CC12CC3CC(C)(C1)CC(N)(C3)C2
active: Potency (P93_24) 10 µM
inactive: Potency (P94_40) | Potency (PAD) | Potency (PC15) | Potency (PC26) | Potency (SC27B) | Potency (TAB109) | Potency (TAB113) | Potency (TAB165) | outcome (CRL-7250) | max response (HEK293) -1.65% and -16.7% | max response (HaCat [1]) 0.352% and -2.07% | max response (KB-3-1) 0.442% | max response (NIH3T3) 1.33% and -0.312% | Potency (MCC-13) | Potency (MCC-26)

CC(C)NCC(O)COc1ccc(CCOCC2CC2)cc1 (stereo not given)
active: Potency (W2) 15.1 µM
inactive: Potency (PC49) | Potency (SC27B) | max response (CRL-7250) -5.76% | max response (HEK293) -0.0868% and -3.99% | max response (HaCat [1]) 2.43% | outcome (HaCat [1]) | max response (NIH3T3) 2.13% and -7.76% | outcome (HACAT [2]) | Potency (MCC-13)

O=C1Cc2cc(CCN3CCN(c4nsc5ccccc45)CC3)c(Cl)cc2N1
inactive: max response (CRL-7250) -1.82% and -0.528% | max response (HaCat [1]) -2.23% and 4.15% | outcome (HaCat [1]) | max response (KB-3-1) 2.45% [middle of 4 runs] | max response (NIH3T3) -14.8% and 4.36% | outcome (NIH3T3) | outcome (HACAT [2]) | Potency (MCC-13)
active: Potency (HEK293) 16.8 µM

CCCCc1oc2ccccc2c1C(=O)c1cc(I)c(OCCN(CC)CC)c(I)c1
active: Potency (P93_24) 3.55 µM | Potency (P94_40) 3.55 µM | Potency (PAD) 6.31 µM | Potency (PC15) 11.2 µM | Potency (PC26) 9.53 µM | Potency (SC27B) 10 µM | Potency (TAB109) 7.08 µM | Potency (TAB113) 12.6 µM | Potency (TAB165) 3.16 µM | Potency (W2) 4.26 µM | Potency (HEK293) 23.5 µM
inactive: max response (CRL-7250) -7.04% and -18.2% | outcome (HaCat [1]) | max response (KB-3-1) -16.7% and -5.99% and -5.01% | max response (NIH3T3) -21.3% and -20.5% | outcome (HACAT [2]) | Potency (MCC-13) | Potency (MCC-26)

CC[C@@]1(O)C(=O)OCc2c1cc1n(c2=O)Cc2cc3c(CN(C)C)c(O)ccc3nc2-1
inactive: Potency (PC15) | Potency (PC49)
active: Potency (P93_24) 4.47 µM | Potency (P94_40) 2.82 µM | Potency (TAB109) 6.31 µM | Potency (TAB113) 4.47 µM | Potency (TAB165) 3.55 µM | Potency (W2) 5.36 µM | Potency (CRL-7250) 7.5 µM and 14.8 µM and 6.51 µM | Potency (HEK293) 372 nM and 517 nM | Potency (HaCat [1]) 1.05 µM and 1.46 µM | Potency (KB-3-1) 5.9 µM and 3.26 µM | Potency (NIH3T3) 1.68 µM and 1.32 µM and 2.06 µM | Potency (MCC-13) 94.4 nM and 132 nM

COc1cc2nc(N(C)CCCNC(=O)C3CCCO3)nc(N)c2cc1OC (stereo not given)
inactive: max response (CRL-7250) -3.88% | max response (HEK293) 0.95% | max response (HaCat [1]) -0.905% and -4.65% | max response (KB-3-1) 9.19% and 1.98% | outcome (NIH3T3) | Potency (MCC-13)

CC#C[C@]1(O)CC[C@H]2[C@@H]3CCC4=CC(=O)CCC4=C3[C@@H](c3ccc(N(C)C)cc3)C[C@@]21C
inactive: max response (CRL-7250) -15.2% | max response (HaCat [1]) -29.4% and -8.42% | max response (KB-3-1) -19.9% | max response (NIH3T3) -20.2% and -3.41% | Potency (MCC-13) | Potency (MCC-26)
active: Potency (P93_24) 11.2 µM | Potency (PAD) 10 µM | Potency (PC15) 12.6 µM | Potency (PC26) 13.5 µM | Potency (SC27B) 7.94 µM | Potency (TAB109) 11.2 µM | Potency (TAB113) 8.91 µM | Potency (TAB165) 6.31 µM | Potency (W2) 6.75 µM | Potency (HEK293) 9.35 µM

CC(CCc1ccc(O)cc1)NCCc1ccc(O)c(O)c1 (stereo not given)
inactive: Potency (P93_24) | Potency (P94_40) | Potency (PAD) | Potency (PC26) | Potency (PC49) | Potency (SC27B) | Potency (TAB109) | Potency (TAB113) | Potency (TAB165) | max response (HEK293) -19% | max response (HaCat [1]) 0.349% | outcome (HaCat [1]) | max response (KB-3-1) -2.1% | max response (NIH3T3) -1.03% and 1.16% | outcome (HACAT [2]) | Potency (MCC-13)
active: Potency (CRL-7250) 23.7 µM

Clc1ccc(C(c2ccccc2Cl)C(Cl)Cl)cc1 (stereo not given)
inactive: Potency (P93_24) | Potency (P94_40) | Potency (PAD) | Potency (PC15) | Potency (PC49) | Potency (SC27B) | Potency (TAB109) | Potency (TAB113) | Potency (TAB165) | max response (CRL-7250) -3.27% | max response (HEK293) -1.26% | max response (HaCat [1]) -1.22% | outcome (HaCat [1]) | max response (KB-3-1) -10.1% and -1.61% | max response (NIH3T3) -2.6% and -1.15% | outcome (HACAT [2]) | Potency (MCC-13) | Potency (MCC-26)
